Assay outcomes deposited in PubChem BioAssay by The Scripps Research Institute Molecular Screening Center.
TEAD-YAP block: TEAD-YAP interaction inhibition; HEK-TIYL cells, TEAD-Gal4/YAP UAS-luciferase luminescence; inhibition, % at 9.12 µM; 1.4% of 640,000 active; AID 1259422; in the data active means inhibition above about 32%;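 further: 0% = median of test compound wells and 100% = reference inhibitor wells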
GPR151 ag: human GPR151 activation; Q8TDV0; PathHunter beta-arrestin GPR151 cells, luminescence; activation, % at 11.2 µM; 1% of 650,000 active; AID 1508602; in the data active means activation above about 4.9%;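 further: 0% = median of compound wells and 100% = cells with positive control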
Target sequence (Q8TDV0 whole entry, looked up): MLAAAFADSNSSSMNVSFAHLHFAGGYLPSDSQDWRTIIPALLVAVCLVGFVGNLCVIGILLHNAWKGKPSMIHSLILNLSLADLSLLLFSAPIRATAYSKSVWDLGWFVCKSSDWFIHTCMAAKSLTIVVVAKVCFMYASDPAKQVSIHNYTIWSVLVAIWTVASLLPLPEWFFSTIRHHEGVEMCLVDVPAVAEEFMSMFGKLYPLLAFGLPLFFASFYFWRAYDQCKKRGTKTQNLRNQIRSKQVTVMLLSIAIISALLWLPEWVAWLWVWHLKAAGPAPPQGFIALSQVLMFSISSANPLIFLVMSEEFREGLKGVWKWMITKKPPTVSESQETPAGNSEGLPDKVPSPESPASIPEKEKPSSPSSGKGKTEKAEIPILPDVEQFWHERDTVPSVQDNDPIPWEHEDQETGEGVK
FBW7 activator: human FBW7 E3 ligase activation, primary screen. Q969H0. AlphaScreen FBW7–phospho-cyclin E peptide binding, activator screen. normalized activity (activation), % at 26.1 µM. 0.13% of 650,000 active; in the data active means normalized activity above about 1.9%;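 further: purified mutant Fbw7 with reduced substrate affinity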
MITF inh: human MITF inhibition, primary screen | O75030 | AlphaScreen MITF homodimerization, bead proximity signal | inhibition, % at 2.6 µM | 0.91% of 650,000 active | AID 1259374; in the data active means inhibition above about 50%;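 further: 0% = vehicle wells with protein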
The depositor's hits bear a star; i = inactive; · = no result given. Shown are actives, neighbours in structure and some others; about 3.4% of the full set was active somewhere.

SMILES	TEAD-YAP block	GPR151 ag	FBW7 activator	MITF inh
CN(C)/C=C/C=C/C=C1\CCC/C(=C\C=C\N(C)C)C1=O	8	-1	0	78*
O=C(Nc1cccc(-c2nc3ccccc3s2)c1)c1cc([N+](=O)[O-])ccc1Cl	36*	-1	0	13
CCOc1cc(C2C(C(=O)OC3CCCCC3)=C(C)NC3=C2C(=O)CC(c2ccc(Cl)cc2)C3)cc(Br)c1O (centres undefined)	1	0	0	-1
OC1(c2ccccc2)CSC(=Nc2cccnc2)N1CCCn1ccnc1 (centres undefined)	43*	1	0	18
CCCCN1C(=O)C(=O)N(CC(=O)Nc2ccccc2I)C1=O	6	-2	0	1
Oc1ccc(-c2ncccn2)cc1CNC1CCN(Cc2ccccc2)CC1	6	0	0	10
c1ccc(-c2cc(N3CCCCC3)nc(-c3cccnc3)n2)nc1	18	1	0	4
O=C(COc1ccc(Oc2ccccc2)cc1)NCc1cn2ccccc2n1	55*	-1	0	14
CN1CCN(C(=O)c2ccc(-c3ccc(C(N)=O)s3)cc2)CC1	8	-2	0	-1
O=C(N/N=C/c1ccc(O)cc1O)c1ccc[n+](CCO)c1	7	3	-1	101*
Cc1cc2c(cc1C)C(c1cccc([N+](=O)[O-])c1)CC(=O)N2 (centres undefined)	18	0	0	-5
CCOC(=O)c1cnc2c(Cl)cccc2c1NCc1ccco1	-8	-1	0	-10
O=C(COc1ccccc1)OCCCC(=O)c1ccc(F)cc1	-4	1	0	-2
COc1ccc(-n2nc3c(c2NC(=O)c2ccccc2C)CSC3)cc1	-5	0	0	11
Cc1cc(NC(=O)c2ccccc2NS(=O)(=O)c2ccc(F)cc2)no1	10	2	0	18
COc1ccc(C)cc1Nc1c2c(nc3ncnn13)CCC2	38*	0	0	8
COc1ccc(-c2nc(NCc3cccc(C(F)(F)F)c3)c3ncn(-c4ccsc4)c3n2)cc1	4	0	0	16
O=C(NCc1cccs1)Nc1ccccc1	-14	0	0	-4
CN(Cc1ccccc1)C(=O)c1cc(COc2cccc3cnccc23)on1	33*	-3	0	12
O=C(NC1(c2ccccc2)CC1)c1cc(COc2ccc3ncccc3c2)on1	58*	0	0	-5
COc1cc(-c2[nH]nc3c2C(c2ccccc2Cl)C(C#N)=C(N)O3)cc(OC)c1OC (centres undefined)	16	-1	0	-3
CCOC(=O)N1CCC(Nc2ncnc3c2cnn3-c2ccc(C)cc2C)CC1	39*	-1	0	-6
Cc1ccc(NC(=O)c2ccc(Cl)cc2Cl)nc1	35*	-4	0	-4
O=C(CN1CCCC1)Nc1c2c(nc3ccccc13)N(Cc1ccccc1)CC2	8	0	0	30
O=C(NC1CCCCC1)[C@@H]1C=CCN1C(=O)C1CC1	3	0	0	1
SMILES	TEAD-YAP block	GPR151 ag	FBW7 activator	MITF inh
Cc1c2oc3c(C)ccc(C(=O)C4CCCCO4)c3nc-2c(C(=O)C2CCCCO2)c(N)c1=O (centres undefined)	96*	2	0	13
CCc1ccccc1-n1c(C)cc(/C=C2/C(=N)N3C=CSC3=NC2=O)c1C	62*	-1	0	9
COc1ccc(-c2nnc3n2N=C(c2ccc(O)c(O)c2)CS3)cc1	50*	0	0	3
Cc1ccc(CSc2nc3ccsc3c(=O)n2Cc2ccc(C)cc2)cc1	5	-1	0	14
O=C(CSc1nc2ccc(Nc3nc(N4CCOCC4)nc(N4CCOCC4)n3)cc2s1)NCC1CCCO1 (centres undefined)	6	-1	1	1
COc1ccc2sc(N(Cc3cccnc3)C(=O)c3cccc(C)c3)nc2c1	40*	2	0	-9
COC(=O)c1c(C)[nH]c(-c2csc(N)n2)c1C	51*	0	0	13
COCC(=O)NCCNc1nc2c(c(=O)n(C)c(=O)n2C)n1Cc1ccccc1	0	1	0	-2
COc1cc(C(=O)Nc2nc(-c3ccccn3)cs2)cc(OC)c1OC	73*	-1	0	31
N#Cc1cc2c(cc1NC(=O)c1cc([N+](=O)[O-])ccc1N1CCOCC1)OCO2	36*	-2	0	15
COc1ccc(S(=O)(=O)NCCc2cn3ccccc3n2)cc1F	2	0	0	9
CC1(C)CC(=NNC(=O)c2n[nH]c3c2CCCC3)CC(C)(C)N1	39*	-1	0	11
O=C(NCCOc1cccnc1)c1ccc(OC2CCN(CCc3ccccc3)CC2)cc1	42*	-2	0	17
CCC(CC)=NNC(=O)c1c(C)nc2sccn12	16	-1	0	-8
CC(C)Oc1ccc(/C=C/c2ccc3cccc(O)c3n2)cc1	80*	-9	0	5
O=C(c1ccc(C(=O)N(Cc2ccccc2)c2ccccn2)cc1)N(Cc1ccccc1)c1ccccn1	-5	0	0	4
O=[N+]([O-])c1ccc(C(Nc2nccs2)c2ccc3cccnc3c2O)cc1 (centres undefined)	27	-1	-2	18
COc1c(OC(C)=O)ccc(/C=N/NC(=O)COc2c(C)cccc2C)c1[N+](=O)[O-]	20	0	0	7
CCCN(C(=O)Cn1ncc2c(=O)oc3ccccc3c21)c1ccc(F)cc1	6	-1	0	-2
CC1Oc2ccccc2N(CC(=O)N(C(C)C)C(C)C)C1=O (centres undefined)	51*	1	0	8
CCN1CCC(Oc2cc(C(=O)NC3CC3)ccc2OC)CC1	-4	-2	0	3
Cc1nc2ccccn2c1C(=O)Nc1ccc(CC(=O)NCc2cccs2)cc1	55*	-1	0	-10
CC(=O)N1CCC(C(=O)NC(c2ccccn2)c2cccs2)CC1 (centres undefined)	0	-1	1	17
Cc1cccc(Nc2cc(N3CCOCC3)c3noc4c3c2C(=O)c2ccccc2-4)c1	-1	0	0	15
O=C(Nc1cccc(Cl)c1)c1ccc(CN2CCc3ccccc3C2)cc1	40*	-2	0	-19
SMILES	TEAD-YAP block	GPR151 ag	FBW7 activator	MITF inh
Fc1cc(-c2ccnc(Nc3ccc(N4CCOCC4)cc3)n2)cc(N2CCN(C3CC3)CC2)c1	48*	0	0	2
CCOc1ccc(N(CCC#N)C(=O)CCl)cc1	46*	1	0	-8
CCOc1ccc(C2=NN3C(C2)c2cccc(OC)c2OC3c2ccc(F)c(F)c2)cc1 (centres undefined)	14	-2	1	6
C=CCSC1=C(C#N)C(c2sccc2C)CC(=O)N1 (centres undefined)	0	0	0	6
Cc1ccnc(NC(c2ccncc2)c2ccc3cccnc3c2O)c1 (centres undefined)	79*	1	0	113*
CS(=O)(=O)C1=NN2C(=N)/C(=C\c3ccc(SCc4ccco4)o3)C(=O)N=C2S1	4	1	-1	79*
CCN(CC)C(=O)C1CCCN(c2nc(Nc3ccccc3)c3[nH]cnc3n2)C1 (centres undefined)	48*	3	0	0
Cc1cc(C)cc(OCC(=O)Nc2ccccn2)c1	-42	-1	0	10
COc1ccccc1N(CC(N)=O)S(C)(=O)=O	-4	-1	0	-2
